# Source: PubChem BioAssay (NCI)
# Compounds without any hit were thinned out: in the full panel of roughly 79,000, 15% have a hit. Values without a mark were called inactive. Calls of active or inactive are those of the source. Rule as the data show it: active = growth inhibition above about 70%; inactive = the rest.
# How the values were obtained:
# [1] = NCI Yeast Anticancer Drug Screen. Data for the rad50 strain (AID 155);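 also: 0% = growth of vehicle-only cultures of the same strain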; settings: S. cerevisiae rad50 strain growth inhibition, active compounds read high
# How it was run: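 Relative growth inhibition (compound vs vehicle) was measured in yeast with a defined repair-gene alteration.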
# [2] = NCI Yeast Anticancer Drug Screen. Data for the mec2-1 strain (AID 157); settings: S. cerevisiae mec2-1 strain, active compounds read high
# How it was run: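 Each compound was tested on mec2-1 yeast, a strain altered in DNA damage repair or cell cycle control. Growth inhibition is reported relative to vehicle.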
# [3] = NCI Yeast Anticancer Drug Screen. Data for the sgs1 mgt1 strain (AID 161);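 also: 0% = growth of cultures given vehicle only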; settings: S. cerevisiae sgs1 mgt1 strain, active compounds read high
# How it was run: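 Read-out: growth inhibition vs vehicle controls. Cells: mutant yeast strain deficient in DNA damage repair.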
# [4] = NCI Yeast Anticancer Drug Screen. Data for the cln2 rad14 strain (AID 165);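 also: 0% = growth equal to vehicle treated cultures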; settings: S. cerevisiae cln2 rad14 strain, active compounds read high
# How it was run: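 Test compounds were added to cln2 rad14 yeast cultures; inhibition of growth was then determined by comparison with vehicle treatment.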
# [5] = NCI Yeast Anticancer Drug Screen. Data for the bub3 strain (AID 167); settings: S. cerevisiae bub3 mutant strain, active compounds read high
# How it was run: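 Screening used yeast with an engineered genetic alteration affecting cell cycle control. Compound-exposed cultures were compared with vehicle cultures, and reduced growth was taken as inhibition.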
# [6] = NCI Yeast Anticancer Drug Screen. Data for the mlh1 rad18 strain (AID 175); settings: S. cerevisiae mlh1 rad18 strain growth inhibition, active compounds read high
# How it was run: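 Inhibition values reflect reduced growth of mutant yeast versus vehicle-treated controls following compound exposure; the mutations affect DNA damage repair.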
# [7] = at 5.0 µM (retest, dose inferred, filed as 0.5)
# [8] = at 50.0 µM (retest, dose inferred, filed as 5.0)
Compound,"growth inhibition [1, 7]","growth inhibition [1, 8]",growth inhibition ([1]; at 50.0 µM),"growth inhibition [2, 7]","growth inhibition [2, 8]",growth inhibition ([2]; at 50.0 µM),"growth inhibition [3, 7]","growth inhibition [3, 8]",growth inhibition ([3]; at 50.0 µM),"growth inhibition [4, 7]","growth inhibition [4, 8]",growth inhibition ([4]; at 50.0 µM),"growth inhibition [5, 7]","growth inhibition [5, 8]",growth inhibition ([5]; at 50.0 µM),"growth inhibition [6, 7]","growth inhibition [6, 8]",growth inhibition ([6]; at 50.0 µM)
OCCCC(Sc1ccccc1)c1ccccc1 (stereo not given),-1%,25%,46.4%,-18%,13%,78.5% (active),-15%,23%,67.2%,-1%,-1%,40.2%,-4%,3%,-0.25%,28%,23%,52.2%
CC(C)(C)c1ccc(-c2nc3ccccc3c(=O)o2)cc1,-3%,20%,55.7%,-1%,41%,53.1%,14%,74% (active),87.2% (active),-2%,40%,61%,-1%,86% (active),89.8% (active),-3%,55%,85% (active)
CSC(SC)(C(=O)O)c1cc(C)no1,-7%,-23%,19.4%,-17%,-2%,16.6%,-17%,-15%,2.55%,-7%,10%,45.2%,14%,7%,5.2%,-2%,-21%,1.2%
Cc1cccc(C)c1NC(=O)CCc1nnc(N)n1N,17%,4%,-20.6%,-1%,-3%,3.75%,7%,-2%,18.8%,-6%,6%,-23.4%,-3%,-2%,8.7%,-3%,-1%,16.4%
CCCCCCCNC1CCCc2cc(OC)ccc21 (stereo not given),40%,56%,85.5% (active),22%,31%,70.5% (active),28%,64%,84.2% (active),28%,54%,72.5% (active),21%,35%,69.8%,20%,60%,71.2% (active)
COc1ccccc1C(=O)Nc1ccc(Cl)c(C(=O)OC(C)C)c1,16%,33%,-1.8%,7%,20%,22.2%,14%,-32%,70.8% (active),14%,38%,58.6%,13%,47%,73.2% (active),15%,65%,28.7%
CCOC(=O)C(Br)c1nc2ccccc2[nH]c1=O (stereo not given),2%,73% (active),68.3%,-10%,81% (active),74.2% (active),2%,96% (active),49.1%,2%,49%,28.7%,-7%,86% (active),81.6% (active),-5%,98% (active),92.2% (active)
CCCCCCc1c(Cl)nc(Cl)nc1Cl,-1%,56%,65.8%,1%,43%,26.2%,-6%,41%,63.5%,0%,15%,-46.6%,-1%,33%,25.1%,-2%,66%,87.2% (active)
O=Cc1[nH]c(=S)[nH]c(=O)c1Cc1cccc2ccccc12,-8%,96% (active),97.9% (active),-3%,98% (active),97.8% (active),11%,99% (active),98.8% (active),0%,98% (active),91.8% (active),-19%,98% (active),98% (active),-3%,98% (active),98.9% (active)
C=C1CC(O)C2C(C[Se]c3ccccc3)C(=O)O[C@@H]2C2C(=C)[C@@H](O)CC12 (stereo not given in full),-3%,27%,46.4%,1%,36%,52.1%,0%,43%,29.6%,-5%,5%,-13.3%,-9%,11%,30.2%,-2%,30%,70.7% (active)
